Many of the other results were omitted from the sample, so hits are more common in it than they were.
ID4 binder – binders of human ID4 protein, primary screen, biochemical, small molecule microarray, single point | DNA-binding protein inhibitor ID-4 (Homo sapiens), P47928 | Flag-ID4 binding, fluorescence F/B | calls only | 31,000 compounds, 1.2% hits; call rule not given here;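 also: a binder raises fluorescence above local background on the spot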
STK33 inh – STK33 kinase inhibitors, primary screen, biochemical, luminescence, ADP-Glo, MBP substrate | 27,000 compounds, 0.44% hits | Serine/threonine-protein kinase 33 (Homo sapiens), Q9BYT3 | inhibition, % at 12.5 µM | AID 2322, 2010; in the data active = inhibition above about 20%
Target sequence (Q9BYT3 whole entry, looked up): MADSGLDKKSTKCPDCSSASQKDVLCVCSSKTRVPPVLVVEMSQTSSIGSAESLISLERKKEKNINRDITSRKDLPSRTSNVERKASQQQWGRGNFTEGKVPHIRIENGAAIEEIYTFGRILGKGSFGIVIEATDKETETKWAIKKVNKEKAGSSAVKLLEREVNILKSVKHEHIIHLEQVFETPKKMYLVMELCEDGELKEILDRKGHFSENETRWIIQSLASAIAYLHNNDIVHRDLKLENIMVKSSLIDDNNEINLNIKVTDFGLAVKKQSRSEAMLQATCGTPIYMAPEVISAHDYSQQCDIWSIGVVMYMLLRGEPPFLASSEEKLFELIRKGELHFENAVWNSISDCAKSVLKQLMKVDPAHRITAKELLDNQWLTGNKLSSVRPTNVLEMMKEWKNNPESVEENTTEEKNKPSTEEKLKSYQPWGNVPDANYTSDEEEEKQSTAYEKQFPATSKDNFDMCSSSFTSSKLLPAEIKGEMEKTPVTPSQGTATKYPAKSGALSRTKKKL
Starred values were filed as active, the others as inactive; i = inactive; ? = inconclusive; / = no result given; + = active, no number.

SMILES	ID4 binder	STK33 inh
COc1ccccc1NC(=O)N(C)C[C@@H]1OCc2cnnn2CCCC(=O)N([C@@H](C)CO)C[C@H]1C	+	1
O=C(CC1NCCNC1=O)Nc1ccccc1Cl (centres undefined)	i	-3
O=C(/C=C/CCc1ccccc1)CCc1ccccc1	i	-1
CCOC(=O)c1c(NC(=O)Cn2nc([N+](=O)[O-])c(Cl)c2C)sc2c1CCC2	i	5
Oc1cc(O)cc(/C=C/c2ccc(O)c(O)c2)c1	/	74*
N#CCCCN1C(=O)C(O)(CC(=O)c2ccc(Br)s2)c2ccccc21 (centres undefined)	+	-2
C[C@@H]1CN([C@@H](C)CO)C(=O)c2cc(NC(=O)CCCN(C)C)ccc2O[C@@H]1CN(C)S(=O)(=O)c1cccs1	/	0
COc1cc2c(c(OC)c1OC)CCc1cc(O)c(O)cc1-2	/	21*
Cc1ccc(-c2nc(SCC(=O)c3ccccc3)n[nH]2)cc1	i	-1
CN(C)CCCCCCNC(=O)[C@@H]1C[C@@H]2C(=O)N3CCC[C@H]3C(=O)N2[C@@H]1c1ccc(O)cc1	+	2
O=c1cc(-c2ccc(O)c(O)c2)c2c(O[C@@H]3O[C@H](CO)[C@@H](O)[C@H](O)[C@H]3O)cc(O)cc2o1	i	-1
COc1ccc2c(c1)O[C@@H]1COc3cc(OC)c(OC)cc3[C@@H]1C2=O	/	-26
C[C@@H]1CN([C@@H](C)CO)C(=O)c2cc(NC(=O)CCCN(C)C)ccc2O[C@@H](C)CCCCO[C@@H]1CN(C)S(=O)(=O)c1cn(C)cn1	+	/
CC(Oc1ccc(F)cc1)C(=O)Nc1sc2c(c1C(N)=O)CCCC2 (centres undefined)	i	5
O=C(NC(=S)Nc1ccc(Cl)c(C(=O)O)c1)c1cccc(COc2ccccc2)c1	+	-1
C[C@@H]1CCCCO[C@@H](CN(C)C(=O)Nc2ccccc2)[C@@H](C)CN([C@H](C)CO)C(=O)c2cc(NC(=O)c3ccncc3)ccc2O1	/	-1
Cn1cc(C2=C(c3cn(CCCSC(=N)N)c4ccccc34)C(=O)NC2=O)c2ccccc21	/	106*
C[C@@H]1CCCCO[C@@H](CN(C)C(=O)CCCN(C)C)[C@@H](C)CN([C@H](C)CO)C(=O)c2cc(NS(=O)(=O)c3ccccc3)ccc2O1	+	2
CNC[C@@H]1Oc2ncc(C#Cc3ccc(OC)c(OC)c3)cc2C(=O)N([C@H](C)CO)C[C@@H]1C	+	-1
CN(C)CCCC[C@@H]1NC(=O)[C@H]2C[C@@H](C(=O)NCCCCCN)[C@@H](c3cccc(OCCO)c3)N2C1=O	/	-3
C/C=C1\[C@H](O[C@@H]2O[C@H](CO)[C@@H](O)[C@H](O)[C@H]2O)OC=C(C(=O)OC)[C@H]1CC(=O)OC[C@H]1O[C@@H](OCCc2ccc(O)cc2)[C@H](O)[C@@H](O)[C@@H]1OC(=O)C[C@@H]1C(C(=O)OC)=CO[C@@H](O[C@@H]2O[C@H](CO)[C@@H](O)[C@H](O)[C@H]2O)/C1=C\C	/	0
COc1ccc([Si](C)(C)[C@H]2[C@H](CCO)O[C@@]3(C(=O)N(Cc4ccc(N5CCOC5=O)cc4)c4ccccc43)[C@@H]2C)cc1	i	?
Cc1ccc(S(=O)(=O)N[C@@H](Cc2ccccc2)C(=O)CCl)cc1	/	8
C[C@@H]1O[C@H]2Oc3c(-c4ccc(O)cc4)oc4cc(O)c(c(O)c4c3=O)-c3cc(ccc3O)/C=C\C(=O)OC[C@H]3O[C@@H](O[C@H]([C@H]1O)[C@H]2O)[C@H](O)[C@@H](O)[C@@H]3O	/	3
O=S(=O)(c1cccc2cnccc12)N1CCNCC1	i	/
SMILES	ID4 binder	STK33 inh
O=C(Nc1ccc(F)cc1)C1CC(=O)n2cnnc2N1 (centres undefined)	+	0
COc1ccc([Si](C)(C)[C@@H]2[C@@H](CCn3cc(CCO)nn3)O[C@]3(C(=O)N(Cc4ccc(N5CCOC5=O)cc4)c4ccccc43)[C@H]2C)cc1	i	24*
NC(=O)C1CCN(C(=O)CSc2nc(-c3ccccc3)cc(=O)[nH]2)CC1	i	-2
C[C@@H]1CCCCO[C@H](CN(C)C(=O)c2ccccc2)[C@@H](C)CN([C@@H](C)CO)C(=O)c2cc(NS(C)(=O)=O)ccc2O1	i	/
CN1CCc2cccc3c2[C@H]1Cc1ccc(O)c(O)c1-3	i	24*
C=C(C(=O)O)C(CCCCCCO)C(=O)O (centres undefined)	+	-6
CCOC(=O)Nc1ccc2c(c1)N(C(=O)CN1CCOCC1)c1ccccc1CC2	i	1
CCC1C(=O)O[C@]23C=C[C@@H]4C(C(=O)O)=CO[C@H](OC12)[C@@H]43 (some centres undefined)	i	-1
COc1ccc(NC(=O)C23CC4CC(C2)CC(C(=O)Nc2ccc(OC)cc2OC)(C4)C3)c(OC)c1	i	-2
COc1ccc2nc(Nc3nc(C)c(CCC(C)C)c(=O)[nH]3)nc(C)c2c1	i	0
C[C@H]1CN([C@@H](C)CO)S(=O)(=O)c2ccc(-c3ccc(C#N)cc3)cc2O[C@H]1CN(C)C(=O)Nc1cc(F)ccc1F	+	/
N#Cc1ccc(NC(=O)CCN2C(=O)c3ccccc3C2=O)cc1	i	-1
CNC[C@H]1Oc2ncc(C3=CCCCC3)cc2C(=O)N([C@@H](C)CO)C[C@H]1C	+	/
COc1cc(OC)cc(-c2nnc(SCC(=O)Nc3ccc(I)cc3)o2)c1	i	-5
OC(COc1ccc2ccccc2c1Br)Cn1cnc(-c2ccccc2)c1 (centres undefined)	i	1
O=C(O)CCCCCCC(=O)Nc1ccc(C2OC(CSc3ccncc3)CC(c3ccccc3)O2)cc1 (centres undefined)	+	/
O=C(O)CCCC(=O)Nc1ccc(Cl)c(Cl)c1	i	-3
Cc1ccc(NC(=O)CSc2c(C)n[nH]c2C)cc1Cl	i	-2
Cc1ccccc1OCC(=O)Nc1cc2nn(-c3ccccc3)nc2cc1Cl	i	1
Cc1ccc2nc(-c3ccccn3)cc(C(=O)Nc3ccc(S(=O)(=O)N4CCOCC4)cc3)c2c1	+	8
CCCCOc1ccc(C(=O)CCN2CCCCC2)cc1	/	2
O=C(NCc1ccc(F)cc1)[C@H]1C[C@H]2C(=O)N[C@@H](Cc3ccccc3)C(=O)N2[C@H]1c1ccc(O)cc1	/	-1
O=C(O)COc1c(-c2ccccc2)oc2ccccc2c1=O	i	3
Cc1ccc(NC(=O)C2CC(=O)n3cnnc3N2)cc1 (centres undefined)	i	1
NC(=O)c1c(NC(=O)COc2ccc3ccccc3c2)sc2c1CCCCCC2	i	-2
SMILES	ID4 binder	STK33 inh
O=C(Nc1ccccc1C(=O)O)c1ncn[nH]1	i	2
CC1CC2OC(C)(C)OC2C(OC(=O)c2ccccc2)O1 (centres undefined)	/	-3
Cc1ccc(-c2nc3ccccc3[nH]2)cc1NC(=O)COc1ccc(C(C)C)cc1	i	1
O=C1N[C@@H](Cc2ccccc2)C(=O)N2[C@@H]1C[C@@H](C(=O)NCc1ccc(F)cc1)[C@H]2c1ccc(O)cc1	+	-9
C[C@@H]1CN([C@@H](C)CO)C(=O)Cc2cc(NC(=O)CCCN(C)C)ccc2O[C@H]1CN(C)C(=O)Nc1ccc(F)cc1	+	/
CCC(=O)N(C)C[C@@H]1Oc2cc(C#CC(C)C)ccc2S(=O)(=O)N([C@H](C)CO)C[C@@H]1C	i	/
O=C(O)c1cn(C2CC2)c2cc(N3CCNCC3)c(F)cc2c1=O	i	-2
O=C1c2c(O)ccc(O)c2C(=O)c2c(NCCNCCO)ccc(NCCNCCO)c21	i	58*
Cc1ccc(-c2csc3ncnc(SCC(=O)c4ccc(F)cc4)c23)cc1	i	2
CCCCc1c(-c2ccc(OC)cc2)[nH]c2nccnc12	i	17
Cc1ccccc1NC(=O)CSC1CC(=O)N(c2ccc(F)cc2)C1=O (centres undefined)	i	-1
CC(C)n1cnc2c(Nc3cccc(Cl)c3)nc(NCCO)nc21	/	90*

Source: PubChem BioAssay (Broad Institute)
